Structures are written as SMILES. Records with an inconclusive call do not appear. A call without a number means that no potency is given here. The source made the active and inactive calls. Calls come from the whole dose curve; as a rule, active = well fitted curve in the direction sought with a large enough effect in the repeat runs; inconclusive = weak or mixed curves; inactive = no such curve, though single readings can be large; an effect the other way counts as inactive or inconclusive.

The first experiment can be described thus: Human pregnane X receptor (PXR) small molecule agonists, qHTS cell viability counter screen (AID 1346977). Note: nearly all actives have a fitted effect of over 50% in size. The conditions noted are these: PXR-Luc HepG2 viability, CellTiter-Fluor, 24 h; series mostly up to 92.4 µM. Summed up: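 Viability counter screen: CellTiter-Fluor signal in PXR-Luc HepG2 cells, 24hr compound exposure, 37C, 5% CO2.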
Take `C=CCCCCCCCCCCCC`: the Potency entry is “inactive”.

As to `C=C(C)C(=O)OCCOP(=O)(O)OCCOC(=O)C(=C)C`, the Potency result was “inactive”.

As for `CC(C)CC(=O)O`, the Potency result is “inactive”.

As to `CC(C)C[C@H](NC(=O)CNC(=O)[C@H](Cc1ccc(O)cc1)NC(=O)[C@H](CO)NC(=O)[C@H](Cc1c[nH]c2ccccc12)NC(=O)[C@H](Cc1cnc[nH]1)NC(=O)[C@@H]1CCC(=O)N1)C(=O)N[C@@H](CCCN=C(N)N)C(=O)N1CCC[C@H]1C(=O)NCC(N)=O` (stereo in doubt), the Potency result is “inactive”.

Turning to `O=C(CS(=O)Cc1ccco1)NC/C=C\COc1cc(CN2CCCCC2)ccn1` (centres undefined), the Potency result was “inactive”.

As to `C=COCCOCCOCCOC=C`, the Potency entry is “inactive”.

`Cc1cccc(OCC(O)CNC(C)(C)C)c1C` (centres undefined): the Potency entry was “inactive”.

For the compound `C=C(C)C(=O)OCCNC(C)(C)C`, the Potency entry is “inactive”.

As for `FC(F)(F)c1ccccc1-n1ccnc1`, the Potency result is “inactive”.

As for `NCCS`, the Potency result is “inactive”.

As to `COP(=O)(OC)OC(c1ccc(Cl)cc1)P(=O)(OC)OC` (centres undefined), the Potency entry is “inactive”.

For `COc1ccc(-c2cc(=O)c3c(O)cc(O[C@@H]4O[C@H](CO[C@@H]5O[C@@H](C)[C@H](O)[C@@H](O)[C@H]5O)[C@@H](O)[C@H](O)[C@H]4O)cc3o2)cc1O`, the Potency entry was “inactive”.

`Cc1nc2n(c(=O)c1CCN1CCC(c3noc4cc(F)ccc34)CC1)CCC[C@H]2O`: the activity change, negative = cytotoxicity was -2.46% [at 19 µM] (inactive).

Take `C[C@H](N)[C@H](O)c1cccc(O)c1`: the Potency entry is “inactive”.

For the compound `COc1cc(C(=S)N2CCOCC2)cc(OC)c1OC`, the Potency entry was “inactive”.

In the case of `CC(C)C(=O)OCc1cccc(OC(=O)[C@@H]2N3C(=O)[C@@H](NC(=O)Cc4ccccc4)[C@H]3SC2(C)C)c1`, the Potency result was “inactive”.

For the compound `CCN(CC)CC(=O)Nc1c(C)cccc1C`, the Potency entry is “inactive”.

Take `OCCCCC(O)CO` (centres undefined): the Potency entry was “inactive”.

Regarding `CC(S)C(=O)NCC(=O)O` (centres undefined), the Potency result is “inactive”.

Take `Cc1cccc(C)c1OCC(C)N` (centres undefined): the Potency result was “inactive”.

In the case of `CC/C=C\CC1=C(C)CCC1=O`, the Potency entry was “inactive”.

`CC(=O)CCCCn1c(=O)c2c(ncn2C)n(C)c1=O`: the Potency result was “inactive”.

As to `C[C@@H](O)[C@H]1C(=O)N2C(C(=O)O)=C(SCCN=CN)C[C@H]12`, the Potency result was “inactive”.

Consider `CCN1CCc2nc(N)oc2CC1`, for which the Potency result is “inactive”.

With `C[C@H](CCC(=O)O)[C@H]1CC[C@H]2[C@@H]3C(=O)C[C@@H]4CC(=O)CC[C@]4(C)[C@H]3CC(=O)[C@]12C`, the Potency entry is “inactive”.

Regarding `O=C1c2ccccc2C(=O)C1c1ccccc1`, the Potency result is “inactive”.

As to `Cc1cc2cc3c(C)cc(=O)oc3c(C)c2o1`, the Potency entry was “inactive”.

As to `CC(=C(CCOC(=O)C(C)C)SSC(CCOC(=O)C(C)C)=C(C)N(C=O)Cc1cnc(C)nc1N)N(C=O)Cc1cnc(C)nc1N`, the Potency entry was “inactive”.

Consider `CC1(CO)CN(c2ccccc2)NC1=O` (centres undefined), for which the Potency entry is “inactive”.

For the compound `Nc1ncnc(Nc2ccccc2)n1`, the Potency result is “inactive”.

With `C=C(C)C(=O)OCCN(CC)CC`, the Potency entry was “inactive”.

As for `COC(=O)[C@@H]1[C@H]2C[C@H]3c4[nH]c5ccccc5c4CCN3C[C@@H]2CC[C@@H]1O`, the Potency result is “inactive”.

With `C=C(C)C1CCC(C)(O)CC1` (centres undefined), the Potency entry is “inactive”.

For the compound `CO[C@@H]1[C@@H](OC(N)=O)[C@@H](O)[C@H](Oc2ccc3c(O)c(NC(=O)c4ccc(O)c(CC=C(C)C)c4)c(=O)oc3c2C)OC1(C)C`, the Potency entry is “inactive”.

As to `CCOc1cc(NC(C)=O)ccc1C(=O)OC`, the Potency entry was “inactive”.

As to `COCCOCCOCCOCCOCCO`, the Potency result was “inactive”.

As to `O=C1c2ccccc2C(=O)c2cc(S(=O)(=O)O)ccc21`, the Potency result was “inactive”.

The nature of a further experiment: Caspase-3/7 induction in HepG2 cells by small molecules, qHTS assay (AID 1346978). Note: nearly all actives have a fitted effect of over 15% in size. The conditions noted are these: HepG2 caspase-3/7 activation, Caspase-Glo luminescence, 17 h; series mostly up to 92.4 µM. A digest of the protocol: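 Wild-type HepG2 cells, 2,000/well, settled 5 hr at 37 C and 5% CO2, then compound-treated for 17 hr; caspase-3/7 activity read by luminescent Caspase-Glo 3/7 after 30 min at room temperature.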
Regarding `C=CCCCCCCCCCCCC`, the Potency result was “inactive”.

For `C=C(C)C(=O)OCCOP(=O)(O)OCCOC(=O)C(=C)C`, the Potency result was “inactive”.

As to `CC(C)CC(=O)O`, the Potency result is “inactive”.

For the compound `CC(C)C[C@H](NC(=O)CNC(=O)[C@H](Cc1ccc(O)cc1)NC(=O)[C@H](CO)NC(=O)[C@H](Cc1c[nH]c2ccccc12)NC(=O)[C@H](Cc1cnc[nH]1)NC(=O)[C@@H]1CCC(=O)N1)C(=O)N[C@@H](CCCN=C(N)N)C(=O)N1CCC[C@H]1C(=O)NCC(N)=O` (stereo in doubt), the Potency entry was “inactive”.

Take `O=C(CS(=O)Cc1ccco1)NC/C=C\COc1cc(CN2CCCCC2)ccn1` (centres undefined): the Potency entry was “inactive”.

On to `C=COCCOCCOCCOC=C`, for which the Potency entry was “inactive”.

`Cc1cccc(OCC(O)CNC(C)(C)C)c1C` (centres undefined): the Potency result is “inactive”.

`C=C(C)C(=O)OCCNC(C)(C)C`: the Potency entry was “inactive”.

Regarding `FC(F)(F)c1ccccc1-n1ccnc1`, the Potency entry is “inactive”.

With `NCCS`, the Potency entry is “inactive”.

Regarding `COP(=O)(OC)OC(c1ccc(Cl)cc1)P(=O)(OC)OC` (centres undefined), the Potency entry is “inactive”.

On to `COc1ccc(-c2cc(=O)c3c(O)cc(O[C@@H]4O[C@H](CO[C@@H]5O[C@@H](C)[C@H](O)[C@@H](O)[C@H]5O)[C@@H](O)[C@H](O)[C@H]4O)cc3o2)cc1O`, for which the Potency result was “inactive”.

Turning to `Cc1nc2n(c(=O)c1CCN1CCC(c3noc4cc(F)ccc34)CC1)CCC[C@H]2O`, the caspase activation is 0.536% [at 19 µM] (inactive).

For `C[C@H](N)[C@H](O)c1cccc(O)c1`, the Potency entry is “inactive”.

With `COc1cc(C(=S)N2CCOCC2)cc(OC)c1OC`, the Potency entry is “inactive”.

In the case of `CC(C)C(=O)OCc1cccc(OC(=O)[C@@H]2N3C(=O)[C@@H](NC(=O)Cc4ccccc4)[C@H]3SC2(C)C)c1`, the Potency result was “inactive”.

In the case of `CCN(CC)CC(=O)Nc1c(C)cccc1C`, the Potency entry was “inactive”.

With `OCCCCC(O)CO` (centres undefined), the Potency entry was “inactive”.

For the compound `CC(S)C(=O)NCC(=O)O` (centres undefined), the Potency result is “inactive”.

Regarding `Cc1cccc(C)c1OCC(C)N` (centres undefined), the Potency result was “inactive”.

For `CC/C=C\CC1=C(C)CCC1=O`, the Potency result is “inactive”.

`CC(=O)CCCCn1c(=O)c2c(ncn2C)n(C)c1=O`: the Potency entry was “inactive”.

As for `C[C@@H](O)[C@H]1C(=O)N2C(C(=O)O)=C(SCCN=CN)C[C@H]12`, the Potency result was “inactive”.

Consider `CCN1CCc2nc(N)oc2CC1`, for which the Potency entry was “inactive”.

On to `C[C@H](CCC(=O)O)[C@H]1CC[C@H]2[C@@H]3C(=O)C[C@@H]4CC(=O)CC[C@]4(C)[C@H]3CC(=O)[C@]12C`, for which the Potency result was “inactive”.

`O=C1c2ccccc2C(=O)C1c1ccccc1`: the Potency result is “inactive”.

For `Cc1cc2cc3c(C)cc(=O)oc3c(C)c2o1`, the Potency entry is “inactive”.

In the case of `CC(=C(CCOC(=O)C(C)C)SSC(CCOC(=O)C(C)C)=C(C)N(C=O)Cc1cnc(C)nc1N)N(C=O)Cc1cnc(C)nc1N`, the Potency result was “inactive”.

`CC1(CO)CN(c2ccccc2)NC1=O` (centres undefined): the Potency result was “inactive”.

Turning to `Nc1ncnc(Nc2ccccc2)n1`, the Potency entry was “inactive”.

For `C=C(C)C(=O)OCCN(CC)CC`, the Potency result is “inactive”.

As for `COC(=O)[C@@H]1[C@H]2C[C@H]3c4[nH]c5ccccc5c4CCN3C[C@@H]2CC[C@@H]1O`, the Potency result is “inactive”.

In the case of `C=C(C)C1CCC(C)(O)CC1` (centres undefined), the Potency entry was “inactive”.

With `CO[C@@H]1[C@@H](OC(N)=O)[C@@H](O)[C@H](Oc2ccc3c(O)c(NC(=O)c4ccc(O)c(CC=C(C)C)c4)c(=O)oc3c2C)OC1(C)C`, the Potency result was “inactive”.

As to `CCOc1cc(NC(C)=O)ccc1C(=O)OC`, the Potency entry was “inactive”.

For the compound `COCCOCCOCCOCCOCCO`, the Potency entry was “inactive”.

With `O=C1c2ccccc2C(=O)c2cc(S(=O)(=O)O)ccc21`, the Potency entry was “inactive”.

The values above are taken from PubChem BioAssay (Tox21).
